Measurements: ChEMBL document CHEMBL1961873, “Compounds: GSK PKIS; Assays: Nanosyn kinase panel” (2012)

What was measured:
[1] = biological target: T1, Serine/threonine-protein kinase D2 (Homo sapiens) (UniProt Q9BZL6); details: at 1 µM;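 note: mean value of PRKD2 inhibition, from the GSK PKIS screening panel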
T1 sequence (whole entry): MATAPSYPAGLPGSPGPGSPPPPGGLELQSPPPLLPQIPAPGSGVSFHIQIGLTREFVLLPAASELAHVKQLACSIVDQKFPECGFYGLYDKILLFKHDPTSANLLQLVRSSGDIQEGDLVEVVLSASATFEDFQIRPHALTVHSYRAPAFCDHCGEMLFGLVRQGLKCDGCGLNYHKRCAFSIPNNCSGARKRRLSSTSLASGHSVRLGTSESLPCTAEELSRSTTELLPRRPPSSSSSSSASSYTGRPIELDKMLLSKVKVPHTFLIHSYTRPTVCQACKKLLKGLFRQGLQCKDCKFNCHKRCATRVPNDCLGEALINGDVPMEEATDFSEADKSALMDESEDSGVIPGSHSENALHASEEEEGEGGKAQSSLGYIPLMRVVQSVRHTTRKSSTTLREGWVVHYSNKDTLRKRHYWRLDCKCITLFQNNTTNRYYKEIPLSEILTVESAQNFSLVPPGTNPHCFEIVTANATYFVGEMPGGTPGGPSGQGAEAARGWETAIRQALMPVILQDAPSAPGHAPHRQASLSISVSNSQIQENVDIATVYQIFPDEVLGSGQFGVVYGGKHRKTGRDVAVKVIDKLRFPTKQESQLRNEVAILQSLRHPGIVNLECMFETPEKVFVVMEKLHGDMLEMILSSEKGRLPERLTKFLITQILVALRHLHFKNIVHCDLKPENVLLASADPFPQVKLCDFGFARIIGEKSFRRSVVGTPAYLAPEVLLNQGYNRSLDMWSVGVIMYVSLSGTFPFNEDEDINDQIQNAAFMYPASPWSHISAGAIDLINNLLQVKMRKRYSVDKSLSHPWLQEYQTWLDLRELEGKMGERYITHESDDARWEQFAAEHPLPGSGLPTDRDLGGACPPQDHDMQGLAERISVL

[2] = biological target: T2, Serine/threonine-protein kinase D3 (Homo sapiens) (UniProt O94806); details: at 0.1 µM
T2 sequence (whole entry): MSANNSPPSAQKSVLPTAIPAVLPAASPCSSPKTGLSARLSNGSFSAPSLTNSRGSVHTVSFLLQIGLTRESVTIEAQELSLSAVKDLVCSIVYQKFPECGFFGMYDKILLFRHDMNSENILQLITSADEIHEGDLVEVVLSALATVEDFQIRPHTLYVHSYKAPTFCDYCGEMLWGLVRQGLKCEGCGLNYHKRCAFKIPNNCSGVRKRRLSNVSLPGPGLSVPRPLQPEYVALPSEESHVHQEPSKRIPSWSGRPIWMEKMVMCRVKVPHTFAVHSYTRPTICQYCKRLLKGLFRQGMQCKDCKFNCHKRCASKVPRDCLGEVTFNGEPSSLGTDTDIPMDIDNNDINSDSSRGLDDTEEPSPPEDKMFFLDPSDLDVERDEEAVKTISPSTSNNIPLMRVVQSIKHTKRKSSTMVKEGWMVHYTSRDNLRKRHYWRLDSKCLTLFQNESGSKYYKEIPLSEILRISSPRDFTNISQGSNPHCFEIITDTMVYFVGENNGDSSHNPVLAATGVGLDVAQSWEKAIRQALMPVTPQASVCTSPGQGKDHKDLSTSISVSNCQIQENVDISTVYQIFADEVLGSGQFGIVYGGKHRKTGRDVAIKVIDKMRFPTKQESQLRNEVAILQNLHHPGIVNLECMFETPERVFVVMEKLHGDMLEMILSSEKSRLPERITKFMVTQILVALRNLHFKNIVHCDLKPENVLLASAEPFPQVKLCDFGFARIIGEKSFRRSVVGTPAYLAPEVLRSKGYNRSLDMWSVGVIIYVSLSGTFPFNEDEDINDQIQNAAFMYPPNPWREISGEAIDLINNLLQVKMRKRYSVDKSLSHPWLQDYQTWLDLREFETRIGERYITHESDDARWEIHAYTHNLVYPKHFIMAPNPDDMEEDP

[3] = biological target: T2, Serine/threonine-protein kinase D3 (Homo sapiens); details: at 1 µM
[4] = biological target: T3, cGMP-dependent protein kinase 1 (Homo sapiens) (UniProt Q13976); details: at 0.1 µM
T3 sequence (whole entry): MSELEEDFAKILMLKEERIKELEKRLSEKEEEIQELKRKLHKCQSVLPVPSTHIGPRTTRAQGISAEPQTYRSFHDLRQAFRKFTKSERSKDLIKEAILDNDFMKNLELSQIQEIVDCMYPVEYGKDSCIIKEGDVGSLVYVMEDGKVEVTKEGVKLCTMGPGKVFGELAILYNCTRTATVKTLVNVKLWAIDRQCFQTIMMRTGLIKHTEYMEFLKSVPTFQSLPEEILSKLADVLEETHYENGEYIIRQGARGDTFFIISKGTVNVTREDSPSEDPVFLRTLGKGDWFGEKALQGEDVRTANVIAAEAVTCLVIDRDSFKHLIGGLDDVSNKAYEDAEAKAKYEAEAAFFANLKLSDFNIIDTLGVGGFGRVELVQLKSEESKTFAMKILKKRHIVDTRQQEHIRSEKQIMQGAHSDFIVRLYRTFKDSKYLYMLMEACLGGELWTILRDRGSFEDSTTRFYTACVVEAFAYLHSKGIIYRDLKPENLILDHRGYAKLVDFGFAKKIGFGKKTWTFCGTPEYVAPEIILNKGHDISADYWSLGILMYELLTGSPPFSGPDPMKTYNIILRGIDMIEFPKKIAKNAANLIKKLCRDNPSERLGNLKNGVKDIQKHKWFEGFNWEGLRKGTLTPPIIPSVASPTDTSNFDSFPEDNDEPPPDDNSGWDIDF

[5] = biological target: T3, cGMP-dependent protein kinase 1 (Homo sapiens); details: at 1 µM
[6] = biological target: T4, cGMP-dependent protein kinase 2 (Homo sapiens) (UniProt Q13237); details: at 0.1 µM
T4 sequence (whole entry): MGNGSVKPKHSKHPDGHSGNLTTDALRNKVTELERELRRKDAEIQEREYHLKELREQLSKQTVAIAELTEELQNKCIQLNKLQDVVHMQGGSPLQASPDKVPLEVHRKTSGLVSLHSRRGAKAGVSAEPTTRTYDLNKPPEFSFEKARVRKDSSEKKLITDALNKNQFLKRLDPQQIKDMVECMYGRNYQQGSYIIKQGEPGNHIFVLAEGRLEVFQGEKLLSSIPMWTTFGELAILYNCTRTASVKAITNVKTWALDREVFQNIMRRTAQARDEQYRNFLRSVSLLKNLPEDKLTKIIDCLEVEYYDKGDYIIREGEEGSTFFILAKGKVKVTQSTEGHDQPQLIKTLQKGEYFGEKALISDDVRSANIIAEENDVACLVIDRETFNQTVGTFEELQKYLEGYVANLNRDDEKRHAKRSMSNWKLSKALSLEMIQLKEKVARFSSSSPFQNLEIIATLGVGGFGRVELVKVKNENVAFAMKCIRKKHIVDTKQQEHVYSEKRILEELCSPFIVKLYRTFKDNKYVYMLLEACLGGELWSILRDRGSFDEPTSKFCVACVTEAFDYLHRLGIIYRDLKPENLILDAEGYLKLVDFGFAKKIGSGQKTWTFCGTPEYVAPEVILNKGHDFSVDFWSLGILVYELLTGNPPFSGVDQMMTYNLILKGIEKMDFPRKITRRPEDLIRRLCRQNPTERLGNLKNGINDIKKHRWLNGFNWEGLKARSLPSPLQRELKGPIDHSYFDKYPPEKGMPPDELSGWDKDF

[7] = biological target: T4, cGMP-dependent protein kinase 2 (Homo sapiens); details: at 1 µM
[8] = biological target: T5, cAMP-dependent protein kinase catalytic subunit PRKX (Homo sapiens) (UniProt P51817); details: at 0.1 µM
T5 sequence (whole entry): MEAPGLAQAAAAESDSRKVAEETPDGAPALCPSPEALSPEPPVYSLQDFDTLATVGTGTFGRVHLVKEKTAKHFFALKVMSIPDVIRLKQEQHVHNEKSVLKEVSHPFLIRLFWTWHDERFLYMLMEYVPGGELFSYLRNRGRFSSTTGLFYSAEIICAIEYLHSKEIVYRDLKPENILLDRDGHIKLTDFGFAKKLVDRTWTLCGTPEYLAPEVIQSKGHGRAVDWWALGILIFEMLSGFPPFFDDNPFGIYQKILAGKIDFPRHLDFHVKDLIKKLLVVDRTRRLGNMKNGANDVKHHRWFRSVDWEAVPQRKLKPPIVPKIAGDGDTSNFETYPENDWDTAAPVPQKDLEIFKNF

[9] = biological target: T5, cAMP-dependent protein kinase catalytic subunit PRKX (Homo sapiens); details: at 1 µM
[10] = biological target: Rho-associated protein kinase 1 (Homo sapiens) (UniProt Q13464); details: at 0.1 µM;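 note: values are mean percent inhibition of ROCK1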
Chain of Rho-associated protein kinase 1 (Homo sapiens) (Q13464 2-1354 limits assumed): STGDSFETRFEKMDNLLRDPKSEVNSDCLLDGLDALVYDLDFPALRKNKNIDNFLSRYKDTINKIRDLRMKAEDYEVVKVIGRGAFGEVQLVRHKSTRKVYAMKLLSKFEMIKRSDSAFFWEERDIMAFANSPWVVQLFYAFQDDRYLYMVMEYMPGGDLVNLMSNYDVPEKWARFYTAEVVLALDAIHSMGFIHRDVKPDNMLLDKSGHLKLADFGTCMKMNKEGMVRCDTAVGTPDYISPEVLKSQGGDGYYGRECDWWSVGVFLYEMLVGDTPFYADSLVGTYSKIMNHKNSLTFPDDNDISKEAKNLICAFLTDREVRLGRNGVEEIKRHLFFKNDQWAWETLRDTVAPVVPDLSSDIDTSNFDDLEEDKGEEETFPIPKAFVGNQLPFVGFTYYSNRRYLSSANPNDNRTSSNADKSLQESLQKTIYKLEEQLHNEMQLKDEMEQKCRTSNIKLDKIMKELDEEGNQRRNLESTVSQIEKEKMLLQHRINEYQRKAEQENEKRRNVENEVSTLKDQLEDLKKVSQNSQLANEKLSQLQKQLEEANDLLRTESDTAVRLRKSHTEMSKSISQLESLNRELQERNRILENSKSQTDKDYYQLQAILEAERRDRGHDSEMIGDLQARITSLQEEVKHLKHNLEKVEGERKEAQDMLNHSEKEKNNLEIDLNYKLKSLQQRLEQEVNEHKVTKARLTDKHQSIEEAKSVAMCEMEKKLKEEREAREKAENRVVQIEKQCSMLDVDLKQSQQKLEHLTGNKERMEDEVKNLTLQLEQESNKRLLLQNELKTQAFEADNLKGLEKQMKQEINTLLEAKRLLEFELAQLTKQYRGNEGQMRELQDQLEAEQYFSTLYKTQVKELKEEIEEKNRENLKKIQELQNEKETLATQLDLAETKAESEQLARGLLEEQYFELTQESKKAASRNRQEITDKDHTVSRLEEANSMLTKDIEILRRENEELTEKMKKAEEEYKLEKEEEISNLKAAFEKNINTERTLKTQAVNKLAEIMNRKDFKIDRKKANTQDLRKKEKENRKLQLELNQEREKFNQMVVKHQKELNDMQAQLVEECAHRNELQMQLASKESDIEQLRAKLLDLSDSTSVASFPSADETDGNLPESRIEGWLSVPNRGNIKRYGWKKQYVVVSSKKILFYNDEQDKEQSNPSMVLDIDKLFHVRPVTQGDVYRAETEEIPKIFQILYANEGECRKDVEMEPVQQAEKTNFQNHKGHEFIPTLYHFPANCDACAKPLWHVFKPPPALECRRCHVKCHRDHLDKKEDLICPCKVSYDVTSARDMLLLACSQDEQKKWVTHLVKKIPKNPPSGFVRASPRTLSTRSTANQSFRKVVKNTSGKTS

Structure (SMILES) | inhibition [1] [%] | inhibition [2] [%] | inhibition [3] [%] | inhibition [4] [%] | inhibition [5] [%] | inhibition [6] [%] | inhibition [7] [%] | inhibition [8] [%] | inhibition [9] [%] | inhibition [10] [%]
COc1ccc2[nH]c3c4[nH]c5ccc(OC)cc5c4c4c(c3c2c1)C(=O)NC4=O | 45.9 | 5.31 | 14.4 | 6.13 | 35 | 69.5 | 72.5 | 9.07 | 46 | 1.15
Fc1cccc(COc2ccc(Nc3ncnc4sc(-c5ccco5)cc34)cc2Cl)c1 | 2.52 | 5.28 | 4.41 | 2.93 | 1.81 | 1.59 | -0.65 | 2.01 | 2.86 | 2.54
COc1cc2ncn(-c3cc(OCc4ccccc4C(F)(F)F)c(C(=O)N(C)C)s3)c2cc1OC | 1.88 | 0.07 | -0.01 | -0.43 | 0.77 | -0.41 | 0.43 | -0.01 | -0.4 | -0.15
CNC(=O)c1cc(-c2ccc(F)cc2)cc(-c2ccc(S(=O)(=O)N3CCCC3)cc2)c1N | 1.98 | 3.24 | 3.34 | 1.61 | 2.76 | 1.41 | 0.53 | 2.59 | 1.29 | 1.6
Nc1ncc(-c2cccc(S(N)(=O)=O)c2)c2scc(-c3ccc(F)c(Cl)c3)c12 | 43.8 | 6.03 | 33.1 | 1.07 | -0.14 | 2.34 | 1.46 | 1.86 | 1.14 | 1.03
CN1CCC(n2cnc(-c3ccc(F)cc3)c2-c2ccnc(Nc3ccccc3)n2)CC1 | 46.5 | 6.42 | 43.5 | 1.69 | 3.29 | 0.99 | 5.8 | 1.37 | 1.71 | -0.46
Fc1ccc(-c2nn3ncccc3c2-c2ccnc(Nc3ccc4c(c3)OCCO4)n2)cc1 | 52.1 | 8 | 48.4 | 2.53 | 4.25 | 2.03 | 3.43 | 0.43 | 0.09 | -0.74
CCN(CC)S(=O)(=O)c1ccc(OC)c(Nc2ncc(-c3ccccc3)o2)c1 | 1.51 | -0.55 | 0.06 | 0.75 | 0.61 | 0.25 | 0.95 | 0.38 | 0.62 | 0.86
COc1ccc(-c2nn3ncccc3c2-c2ccnc(Nc3ccc4c(c3)OCCO4)n2)cc1 | 9.73 | 2.09 | 8.59 | -0.47 | -2.7 | 0.2 | -1.06 | 0.59 | -0.08 | 0.43
